Data taken from PubChem BioAssay AID1508602 (The Scripps Research Institute Molecular Screening Center, 2020).
Several values for one entry are separate records, joined by “and”; a condition that tells them apart may be missing. Equal values may be shown once. Hit rate of the full screen: of about 650,000 compounds, about 6,800 (1%) were called active. What follows is part of a selection rich in actives, with near analogues and random picks from the rest. A number with no mark means an inactive call. Cut-off read from the data, not from the text of the source: active = activation above about 4.9%; inactive = the rest.

Molecular target: G-protein coupled receptor 151 (Homo sapiens) (UniProt Q8TDV0)
Assay: activators of human GPR151, primary screen, cell-based, PathHunter beta-arrestin, luminescence (AID 1508602);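 note: 0% = median of compound wells and 100% = cells with positive control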
Details: PathHunter beta-arrestin GPR151 cells, at 11.2 µM, stronger effect = higher value

Chain of G-protein coupled receptor 151 (Homo sapiens) (Q8TDV0 whole entry, looked up): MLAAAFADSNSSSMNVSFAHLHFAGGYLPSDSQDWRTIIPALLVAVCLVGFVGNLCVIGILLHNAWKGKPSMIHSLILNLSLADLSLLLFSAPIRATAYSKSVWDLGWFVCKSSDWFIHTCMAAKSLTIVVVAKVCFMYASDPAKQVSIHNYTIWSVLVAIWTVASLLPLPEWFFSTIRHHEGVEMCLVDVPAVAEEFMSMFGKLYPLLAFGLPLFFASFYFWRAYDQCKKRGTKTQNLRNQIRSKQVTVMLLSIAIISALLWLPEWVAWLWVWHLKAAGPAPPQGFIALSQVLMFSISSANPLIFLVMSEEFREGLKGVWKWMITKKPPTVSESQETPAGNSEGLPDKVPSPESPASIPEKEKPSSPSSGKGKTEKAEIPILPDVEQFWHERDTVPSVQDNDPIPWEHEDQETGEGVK

Question: For O=C(Nc1cc(Oc2cccnc2)cc([N+](=O)[O-])c1)c1cc2nc(-c3ccc(F)cc3)cc(C(F)(F)F)n2n1, which activation is on record?
Answer: 0.0201%

Question: For O=C(c1ccc(Cl)cc1)N1N=C(c2ccccc2)CC1c1ccc(Cl)cc1 (stereo not given), which activation is on record?
Answer: 0.747%

Question: O=C(COC(=O)C(Cc1c[nH]c2ccccc12)NC(=O)c1ccco1)c1ccc(Br)cc1 (stereo not given) was tested. Which activation did it give?
Answer: 0.0528%

Question: With COc1ccc(N/C=C(/C#N)c2nc(-c3ccc(F)cc3)cs2)c(OC)c1 as the compound, how does the activation read?
Answer: 1.79%

Question: CCCCOC(=O)C1=C(C)NC2=C(C(=O)CCC2)C1c1cccc([N+](=O)[O-])c1 (stereo not given) was tested. Which activation did it give?
Answer: 6.33% (active)

Question: Which activation does the source give for Cc1ccc(CNC(=O)CN(C)S(=O)(=O)c2ccccc2)cc1 here?
Answer: -0.21%

Question: Which activation does the source give for CCOC(=O)c1cnc2c(C)c(Cl)ccc2c1Nc1cccc(C)c1 here?
Answer: 1.7%

Question: FC(F)(F)c1ccc(Cn2cnc3c(NCc4cccc(C(F)(F)F)c4)nc(Nc4ccc(N5CCOCC5)cc4)nc32)cc1 was tested. Which activation did it give?
Answer: 5.04% (active)

Question: For Cc1nn(C)c(C)c1-c1nc2ncnc(NCCO)c2[nH]1, which activation is on record?
Answer: 7.4% (active)

Question: With CSc1ncc(C(=O)NCCc2c[nH]c3ccccc23)c(C)n1 as the compound, how does the activation read?
Answer: 4.98% (active)

Question: With CC(C)(C)OC(=O)N1CCC[C@H]1C(=O)c1cccnc1 as the compound, how does the activation read?
Answer: 0.241%

Question: NC(=O)c1ccc(Nc2nccn3c(-c4cccc(F)c4)cnc23)cc1 was tested. Which activation did it give?
Answer: -0.391%

Question: Which activation does the source give for O=C(N/N=C\c1ccccc1Cl)c1ccccn1 here?
Answer: -5.29%

Question: For Cc1ccc(CNC(=O)CSc2nc3ccccc3c(=O)n2CC2CCC(C(=O)NCc3ccco3)CC2)cc1 (stereo not given), which activation is on record?
Answer: -0.182%

Question: With CCOc1ccc(-c2cc(C(=O)NCCCN3CCN(C)CC3)c3ccccc3n2)cc1 as the compound, how does the activation read?
Answer: 2.73%

Question: For Cc1nn(CC(=O)N(CC2CCCO2)C2CCS(=O)(=O)C2)c(C)c1[N+](=O)[O-] (stereo not given), which activation is on record?
Answer: 0.461%

Question: Which activation does the source give for CCOC(=O)C1=CN(C)C=C(C(=O)OCC)C1c1ccc(OC)c(Br)c1 here?
Answer: -0.344%

Question: N#CCCCSc1nnc(-c2ccc(C#N)cc2)o1 was tested. Which activation did it give?
Answer: -0.162%

Question: For COC(=O)c1cc(NC(=O)COc2ccc([N+](=O)[O-])cc2)cc(C(=O)OC)c1, which activation is on record?
Answer: 5.49% (active)

Question: With NC(=O)Cn1c(=O)n(CCCCC(=O)NCCc2ccccc2)c(=O)c2ccccc21 as the compound, how does the activation read?
Answer: -0.245%

Question: How did the activation turn out when COc1ccc(C(=O)C2CCN(CC(N)=O)CC2)cc1 was run?
Answer: -1.68%

Question: CC(C)n1c(Nc2ccc3ncccc3c2)nc2c(N)ncnc21 was tested. Which activation did it give?
Answer: 0.875%

Question: With O=C(Nc1ccc2cn[nH]c2c1)c1ccc(F)cc1F as the compound, how does the activation read?
Answer: -2.11%

Question: For CCCCNC(=O)C1CCC(=O)N1Cc1ccc(F)cc1 (stereo not given), which activation is on record?
Answer: 1.65%

Question: For Cn1cccc1CC(=O)N/N=C\c1c(Cl)cccc1Cl, which activation is on record?
Answer: 0.023%

Question: CCn1c(COc2ccccc2)nnc1Sc1ccc([N+](=O)[O-])cc1C=O was tested. Which activation did it give?
Answer: 8.41% (active)

Question: Which activation does the source give for CN1CCC[C@@H]1CCOC(C)(c1ccccc1)c1ccc(Cl)cc1 (stereo not given in full) here?
Answer: -2.7% and 3.67%

Question: For Cc1ccc(C(C)C)c(OCCCn2ccnc2)c1, which activation is on record?
Answer: 4.92% (active)

Question: For Cc1ccccc1-n1c(SCC#N)nc2c(sc(=S)n2-c2ccccc2C)c1=O, which activation is on record?
Answer: -0.0279%

Question: How did the activation turn out when CCOC(=O)N1CCC(NC(=O)c2ccc(N3CC4CC(C3)c3cccc(=O)n3C4)c(NC(=O)c3ccc(OC)cc3)c2)CC1 (stereo not given) was run?
Answer: -1.15%

Question: Cc1[nH][nH]c(=O)c1C(c1ccc(-c2ccc(Cl)cc2)o1)c1c(C)[nH][nH]c1=O was tested. Which activation did it give?
Answer: 0.733%

Question: For CCC(CC)NCc1cc(OC)c(OC)cc1Br, which activation is on record?
Answer: 0.484%

Question: O=C(COc1ccc(Cl)cc1)Nc1ccc(F)c(F)c1 was tested. Which activation did it give?
Answer: 0.102%

Question: Which activation does the source give for CCCN1C(=O)c2ccc(C(=O)Nc3ccc(O)cc3C(=O)O)cc2C1=O here?
Answer: -4.67%

Question: How did the activation turn out when CC(C)NC(=O)CSc1nccn1Cc1ccco1 was run?
Answer: 0.992%

Question: For CC(=O)Nc1nc(C(=O)Nc2nc(-c3sc(C)nc3C)cs2)cs1, which activation is on record?
Answer: 5.72% (active)

Question: With CC1CCN(C(=O)C2CCCN2c2nnc(N3CCCC3=O)s2)CC1 (stereo not given) as the compound, how does the activation read?
Answer: 0.834%

Question: Which activation does the source give for CCCn1ncc(CN2CCN(C3CCN(C(C)C)CC3)C(CCO)C2)c1C (stereo not given) here?
Answer: 1.43%

Question: For CCc1cc2cc(OC)ccc2nc1SCC(=O)Nc1nccs1, which activation is on record?
Answer: 0.182%

Question: With NC(=O)C1CCN(C(=O)c2ccc(C(F)(F)F)cc2)CC1 as the compound, how does the activation read?
Answer: -0.735%

Question: Which activation does the source give for COc1cc(OC)cc(-c2nc(-c3ccccc3)c(-c3cccs3)[nH]2)c1 here?
Answer: 0.0508%

Question: With COc1cccc(NC(=O)N2CCc3nc(-c4ccncc4)nc(N4CCCCC4)c3C2)c1 as the compound, how does the activation read?
Answer: -2.11%

Question: How did the activation turn out when CC(CO)(CO)NC(=S)NC(=O)c1ccccc1 was run?
Answer: -2.1%

Question: With COc1ccc(CCNC(=S)Nc2c(C)n(C)n(-c3ccccc3)c2=O)cc1OC as the compound, how does the activation read?
Answer: 0.54%

Question: How did the activation turn out when COc1cc([N+](=O)[O-])ccc1NC(=S)N1CCN(S(C)(=O)=O)CC1 was run?
Answer: 0.0846%
